Inconclusive results are not listed. Active and inactive are the calls of the source. Calls come from the whole dose curve; as a rule, active = well fitted inhibition curve with a large enough effect; inconclusive = small, poorly fitted or top-dose-only effect; inactive = no such curve, though single readings can be large or run the other way.
These molecules were tested on Zika virus NS2B-NS3 protease (linked construct) (assay: Primary screen NINDS Rhodamine qHTS for Zika virus inhibitors (AID 1347160; note: nearly all actives have a fitted effect of over 55% in size)). Settings: purified NS2B-NS3 protease, Rhodamine110 substrate fluorescence; series mostly up to 57.1 µM; activity change, negative = inhibition: at the top concentration.
Outline: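 Kinetic fluorescence (Ex 480 nm, Em 540 nm) over 15 min with 1.5 microM Rhodamine110 peptide and 25 nM linked protease.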
With `CC1(C)CCCC2(C)C(C(=O)O)=CCC12` (stereo unspecified) the “activity change, negative = inhibition” value was 20.7% (inactive).
`C=C(C(=O)O)C1CC2=C(C)CCCC2(C)C[C@@H]1O` (stereo partly specified) was tested, and the “activity change, negative = inhibition” value was -13.5% (inactive).
With `CN1CCN(C(=O)c2ccc3cc(CCNc4ncnc5ccc(C#N)cc45)ccc3c2)CC1` the “activity change, negative = inhibition” value was 29.9% (inactive).
In the case of `CC(C)(O)/C=C/CC(C)(O)C1C(O)CC2(C)C3CCC4C(C)(C)C(=O)CCC4(C)C3CCC12C` (stereo unspecified), the “activity change, negative = inhibition” value is reported as -18.4% [at 33.1 µM] (inactive).
`CC(=O)CCC1=C(C)C(O[C@@H]2O[C@H](CO)[C@@H](O)[C@H](O)[C@H]2O)C(O)CC1(C)C` (stereo partly specified) was tested, and the “activity change, negative = inhibition” value was 1.44% [at 33.1 µM] (inactive).
For `C=C1C(=O)O[C@H]2C1[C@H](OC(=O)/C(=C/CO)COC(=O)/C(C)=C/CO)CC(=C)[C@@H]1CC(=O)[C@@H](C)[C@@H]12` (stereo partly specified), the “outcome” value was “inactive [at 33.1 µM]”.
% is set by controls: 0 for no effect and ±100 for the full control effect.
